By remaining activity is commonly meant the signal under treatment as a percentage of the control signal.

Activity calls are given as the source filed them. How the calls were made is not given here.

Here are results for 40 compounds from PubChem BioAssay.

This test concerns Aerobactin synthetase IucA (Klebsiella pneumoniae, hypervirulent). Description: IucA enzyme inhibition, biochemical, LOPAC library, absorbance readout (AID 1346212).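 Further: 100% = no compound wells and 0% = no enzyme wells.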 The conditions noted are these: IucA enzyme assay, absorbance (OD) readout; stronger effect = lower value;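 tested at 8 µM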.
With `CC(C)(C)NC(=O)[C@H]1CC[C@H]2[C@@H]3CC[C@H]4NC(=O)C=C[C@]4(C)[C@H]3CC[C@]12C`, the remaining activity is 119% (inactive).
The value for `CNc1cc(NS(=O)(=O)c2ccc(N)cc2)nc(NC)n1` was 104% (inactive); that for `O=c1oc(Cl)c(Cl)c2ccccc12` was 92.9% (inactive); that for `CC(C)(C)c1cc(/C=C(\C#N)C(N)=S)cc(C(C)(C)C)c1O` was 97.1% (inactive).
As to `O=C(NCC1CCCCN1)c1cc(OCC(F)(F)F)ccc1OCC(F)(F)F` (stereo not given), the remaining activity was 91.1% (inactive).
The figure for `CCc1cccc(N(C)C(N)=Nc2cccc3ccccc23)c1` is 96.2% (inactive).
Take `CN(C)CC[C@@H](c1ccc(Cl)cc1)c1ccccn1`: the remaining activity is 117% (inactive).
`N#Cc1cc([N+](=O)[O-])c2sc(C(N)=O)[n+]([O-])c2c1`: the remaining activity is 106% (inactive).
Turning to `C[C@]12CCC(=O)C=C1CC[C@@H]1[C@@H]2CC[C@@]2(C)[C@H]1CC[C@]2(O)C(=O)CO`, the remaining activity is 110% (inactive).
On to `NCCS(=O)O`, for which the remaining activity was 101% (inactive).
Turning to `OC[C@H]1O[C@@H](n2cnc3c(Nc4ccccc4)ncnc32)[C@H](O)[C@@H]1O`, the remaining activity was 89.3% (inactive).
With `OC(CN1CCC(Cc2ccc(F)cc2)CC1)c1ccc(Cl)cc1` (stereo not given), the remaining activity was 99.6% (inactive).
On to `N=S(=O)(O)Cc1noc2ccccc12`, for which the remaining activity was 121% (inactive).
For the compound `COC(=O)Nc1nc2ccc(C(=O)c3cccs3)cc2[nH]1`, the remaining activity was 117% (inactive).
Turning to `O=C(c1ccc2c(c1)OCCO2)N1CCCCC1`, the remaining activity is 87.4% (inactive).
With `CN1CC(=O)NC1=NC(=O)Nc1cccc(Cl)c1`, the remaining activity is 98.9% (inactive).
Regarding `O=C(O)C1(C(=O)O)CCC1.[NH2-].[NH2-].[Pt+2]`, the remaining activity is 113% (inactive).
Turning to `N[C@@H](CCCC(=O)O)C(=O)O`, the remaining activity is 110% (inactive).
The value for `CC(=O)N[C@@H](Cc1c[nH]c2ccccc12)C(=O)OCc1cc(C(F)(F)F)cc(C(F)(F)F)c1` was 117% (inactive); that for `O=C(Nc1cccc(C(=O)Nc2ccc(S(=O)(=O)O)c3cc(S(=O)(=O)O)cc(S(=O)(=O)O)c23)c1)Nc1cccc(C(=O)Nc2ccc(S(=O)(=O)O)c3cc(S(=O)(=O)O)cc(S(=O)(=O)O)c23)c1` was 88.6% (inactive).
The value for `O=C(O)[C@@H]1C[C@@H](C(=O)O)N1` was 115% (inactive); that for `O=[N+]([O-])c1ccc(-c2nc(-c3ccc(F)cc3)c(-c3ccncc3)[nH]2)cc1` was 95.7% (inactive).
On to `CCc1c(C)[nH]c2c1C(=O)C(CN1CCOCC1)CC2` (stereo not given), for which the remaining activity was 121% (inactive).
In the case of `CN(C(=O)CCCOc1ccc2[nH]c(=O)ccc2c1)C1CCCCC1`, the remaining activity was 124% (inactive).
As to `COc1ccc2c(c1)CC[C@@H]1[C@@H]2CC[C@]2(C)[C@@H](NCCCCCCN3C(=O)C=CC3=O)CC[C@@H]12`, the remaining activity is 111% (inactive).
Take `O=C1NC(=O)C(c2ccccc2[N+](=O)[O-])=C1Nc1ccc(O)c(Cl)c1`: the remaining activity is 95% (inactive).
As to `CC(C)(CO)Cc1cc(C(C)(C)C)c(O)c(C(C)(C)C)c1`, the remaining activity was 109% (inactive).
As for `CCCCCCCCc1ccc(-c2ccc(C(=O)O)cc2)cc1`, the remaining activity is 124% (inactive).
As for `Cc1nc2c(OCc3ccccc3)cccn2c1CC#N`, the remaining activity was 126% (inactive).
Take `CC(=O)O[C@H]1Cc2ccccc2N(C(N)=O)c2ccccc21`: the remaining activity is 85% (inactive).
`COC(=O)[C@@H](N)Cc1ccc(O)c(O)c1`: the remaining activity is 107% (inactive).
The value for `CC1CCN(CC[C@H]2CCCN2S(=O)(=O)c2cccc(O)c2)CC1` was 125% (inactive).
With `CC[N+](C)(C)Cc1ccccc1Br`, the remaining activity is 108% (inactive).
The value for `Oc1cc(O)cc(/C=C/c2ccc(O)c(O)c2)c1` was 125% (inactive); that for `OC[C@H]1O[C@H]([S-])[C@H](O)[C@@H](O)[C@@H]1O.[Au+]` was 66.7% (active).
The value for `Oc1ccc(C2CNCCc3c2cc(O)c(O)c3Cl)cc1` (stereo not given) was 94.3% (inactive); that for `CC(C)(C)c1ccc(C(O)CCCN2CCC(C(O)(c3ccccc3)c3ccccc3)CC2)cc1` (stereo not given) was 101% (inactive).
Regarding `C[C@H]1C[C@H]2[C@@H]3CCC4=CC(=O)C=C[C@]4(C)[C@@]3(Cl)[C@@H](O)C[C@]2(C)[C@@]1(O)C(=O)CO`, the remaining activity is 107% (inactive).
In the case of `CC(=O)N1CCN(c2ccc(OC[C@H]3CO[C@](Cn4ccnc4)(c4ccc(Cl)cc4Cl)O3)cc2)CC1`, the remaining activity was 121% (inactive).
The value for `OCCN1CCN(CCCN2c3ccccc3C=Cc3ccccc32)CC1` was 117% (inactive).
